# Compound activity (PubChem)
# BLM inh: blocks DNA unwinding by human BLM helicase; P54132; recombinant BLM DNA unwinding, fluorescence dequenching; Potency, µM (series often up to 56.1 µM), without a hit: at the highest dose activity change, negative = inhibition, hits mostly inhibitors; 350,000 compounds, 0.2% hits; AID 2528;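 further: plate controls were vehicle for no effect and no enzyme for full effect; nearly all actives have a fitted effect of over 35% in size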
# TDP1 block: TDP1 (human) enzyme inhibition | 350,000 compounds, 0.28% hits | Potency, µM (top dose mostly 130 µM), inactives show at the top dose activity change, negative = inhibition, hits mostly inhibitors | Q9NUW8 | recombinant TDP1, AlphaScreen DNA substrate cleavage; further: nearly all actives have a fitted effect of over 40% in size
#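 Enzyme-compound mixtures sat 15 min at room temperature, followed by a 5 min reaction with 15 nM final substrate and 10 min with AlphaScreen beads. Recombinant human Tdp1 was used at 1 nM final.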
# RECQ1 helicase: RECQ1 (human) helicase inhibition; P46063; 240,000 compounds, 0.54% hits; RECQ1 DNA unwinding, red fluorescence kinetic read; Potency, µM (titrated, usually from 57.3 µM), without a hit: at the highest dose activity, negative = inhibition, most hits filed as inhibitors;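 further: plate controls were vehicle for no effect and no enzyme for full effect; nearly all actives have a fitted effect of over 30% in size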
#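 50 nM RECQ1T1 preincubated 15 min with compound in Tris pH 8.0 buffer with MgCl2, DTT, Tween-20 and 2.5 ug/ml poly(dI-dC); started with 200 nM TAMRA/BHQ-2 forked duplex and 2 mM ATP. Unwinding read as fluorescence (525/598 nm), two reads 2 h apart.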
# FEN1 inh: blocks human flap endonuclease 1. P39748. Recombinant FEN1 flap cleavage, fluorescence, 15 min. Potency, µM (doses to about 114 µM), inactives show top-dose activity change, negative = inhibition, hits mostly inhibitors. 390,000 compounds, 0.35% hits. AID 588795; further: nearly all actives have a fitted effect of over 65% in size
# Target sequence (P39748 whole entry, looked up): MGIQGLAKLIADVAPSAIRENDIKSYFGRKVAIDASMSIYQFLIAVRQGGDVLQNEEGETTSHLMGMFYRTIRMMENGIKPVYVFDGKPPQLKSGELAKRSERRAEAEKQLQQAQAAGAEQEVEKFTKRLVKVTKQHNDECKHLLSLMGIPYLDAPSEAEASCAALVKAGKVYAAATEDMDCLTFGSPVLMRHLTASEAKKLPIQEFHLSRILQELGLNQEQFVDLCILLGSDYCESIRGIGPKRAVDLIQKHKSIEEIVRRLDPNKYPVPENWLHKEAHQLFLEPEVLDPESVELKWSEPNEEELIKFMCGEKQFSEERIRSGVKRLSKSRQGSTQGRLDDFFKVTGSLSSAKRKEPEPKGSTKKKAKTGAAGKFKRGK
#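 Compounds are tested as a concentration series against 10 nM FEN1; after a 15 min room-temperature preincubation, 50 nM substrate starts cleavage, with plate reads at 0 and 15 min. Normalized responses are fitted by a Hill equation.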
# APE1 inh-1: inhibitors of human APE1 endonuclease | P27695 | AID 2517 | recombinant APE1, TAMRA/BHQ-2 abasic DNA cleavage fluorescence | Potency, µM (top dose mostly 65.8 µM), without a hit: at the top dose activity change, negative = inhibition, usual class: inhibitors | 350,000 compounds, 0.35% hits;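 further: plate controls were vehicle for no effect and reference inhibitor for full effect; nearly all actives have a fitted effect of over 55% in size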
# Target sequence (P27695 whole entry, looked up): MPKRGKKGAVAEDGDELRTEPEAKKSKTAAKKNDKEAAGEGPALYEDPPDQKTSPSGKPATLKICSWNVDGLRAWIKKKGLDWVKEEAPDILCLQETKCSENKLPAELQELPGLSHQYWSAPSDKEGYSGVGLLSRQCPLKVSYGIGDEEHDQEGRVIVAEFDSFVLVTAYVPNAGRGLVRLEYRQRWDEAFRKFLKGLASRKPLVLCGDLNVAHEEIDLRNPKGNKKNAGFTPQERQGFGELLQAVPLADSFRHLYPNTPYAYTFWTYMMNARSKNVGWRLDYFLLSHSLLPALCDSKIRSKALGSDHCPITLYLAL
#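 APE1 at 0.75 nM preincubated 15 min at room temperature with compound. Reaction then started with 50 nM double-stranded THF-abasic substrate labelled with TAMRA/BHQ-2, and 525/598 nm fluorescence read kinetically. Activity taken as third-minus-first read difference, normalized to DMSO and NSC13755 controls.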
# APE1 dye cs: counter-screen for APE1 inhibitors: DNA dye displacement; AID 2564; 480 compounds, 7% hits; shares compounds with APE1 inh-1; Potency, µM (doses to about 28.5 µM), for the others: at the top dose activity change, negative = inhibition, usual class: inhibitors; DNA fluorescent dye displacement counterscreen, fluorescence;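 further: loss of thiazole orange fluorescence as the dye is displaced from duplex DNA; 0% = ThO with dsDNA and no compound and -100% = ThO without dsDNA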
# EndoIV counter: counter-screen for APE1 inhibitors: inhibitors of E. coli endonuclease IV. Potency, µM (highest dose often 27.1 µM), for inactives: at the highest dose activity change, negative = inhibition, hits mostly inhibitors. shares compounds with APE1 inh-1. 560 compounds, 4% hits. E. coli Endo IV, fluorogenic AP-site DNA cleavage;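 further: plate controls were uninhibited enzyme wells for no effect and no enzyme buffer wells for full effect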
# APE1 inh-2: confirmation of inhibitors of human APE1 endonuclease | shares compounds with APE1 inh-1 | purified APE1, fluorogenic abasic-site DNA cleavage | Potency, µM (titrated, usually from 57.1 µM), inactives show at the highest dose activity change, negative = inhibition, most hits filed as inhibitors | 750 compounds, 44% hits | AID 2572; further: nearly all actives have a fitted effect of over 30% in size
# APE1 FP: APE1 (human) DNA binding inhibition, fluorescence polarization; shares compounds with APE1 inh-1; APE1 binding to TAMRA-labelled double-stranded DNA, fluorescence polarization displacement; Potency, µM (titrated, usually from 28.5 µM), for the others: top-dose activity, negative = inhibition, most hits filed as inhibitors; 480 compounds, 7% hits
# Starred values were filed as active, the others as inactive; i = inactive; ? = inconclusive; / = not tested or not shown; [ ] = dose if it differs, or a comment. Compounds with a hit are over-represented: about 0.92% of the library has one in this group of screens. The call rests on the fitted dose curve; in most records, active means well fitted curve in the direction sought with a large enough effect; inconclusive means small, poorly fitted or top-dose-only effect, or another doubt; inactive means no such curve, though single readings can be large; an effect the other way counts as inactive or inconclusive. Unless noted, on the % scale 0 is the no-effect control and ±100 the full control effect; potency means the concentration at half of the fitted maximal effect.
SMILES,BLM inh,TDP1 block,RECQ1 helicase,FEN1 inh,APE1 inh-1,APE1 dye cs,EndoIV counter,APE1 inh-2,APE1 FP
CCOC(=O)/C(C#N)=C/c1cccn1-c1ccc(Cl)cc1,-4.8%,-1.3%,-17.3%,8.0%,-2.7%,/,/,/,/
Cc1ccc(C2(O)C(=O)c3ccccc3C2=O)c(O)c1C,-3.1%,50.1µM*,?,0.6%,3.0%,/,/,?,/
CCN(CC)Cc1c(O)c(Cl)cc2c(C)c(C)c(=O)oc12,-1.1%,0.5%,-6.2%,2.0%,-2.2%,/,/,/,/
O=C(N/N=C/c1c[nH]c2ccc(Br)cc12)c1ccncc1,?,89.1µM*,-5.5%,-7.3%,-3.7%,/,/,-12.0%,/
O=C(OCC#CCSc1nnc(-c2cccc3ccccc23)o1)c1cc2ccccc2s1,/,-4.1%,/,/,/,/,/,/,/
Cc1sc(NC(=O)c2ccco2)c(C(c2cccnc2)N2CCN(CCO)CC2)c1C (configuration not stated),-0.6%,2.5%,i,16.7%,-5.0%,/,/,/,/
Nc1nc(-c2nn(Cc3ccccc3F)c3ncccc23)ncc1C1CC1,3.7%,8.2%,0.5%,/,10.2%,/,/,/,/
CCN1C(=O)/C(=C\c2ccc(-c3cccc(C(=O)OC)c3)o2)SC1=Nc1ccc(C(=O)O)cc1,-8.8%,/,/,/,?,/,/,/,/
CC(C)(C)n1ncc2c(=O)n(Cc3c(F)cc(Cl)cc3F)cnc21,/,/,/,-15.5%,-0.1%,/,/,/,/
O=c1ccc2c(OCCCCc3ccccc3)c3ccoc3cc2o1,/,-11.8%[56.1 µM],-2.0%,/,-4.0%,/,-12.1%[57.1 µM],-30.4%,/
COc1ccc2c(c1)c(=O)oc1cc3oc(C)c(C)c3cc12,-15.9%,/,-11.6%,/,?,37.6%,-2.0%,5.62µM*,-3.5%
O=C1CNC(=O)/C1=C/c1ccc(O)cc1,1.0%,-2.0%,1.2%,-1.0%,0.891µM*,0.9%,-1.2%,?,10.6%
O=C(Nc1ccc(-c2ccc3nncn3n2)cc1)c1ccc(Br)o1,-11.5%,79.4µM*,-24.8%,6.4%,-1.5%,/,/,-40.6%,/
COc1ccc(C(=O)N(Cc2ccccc2)Cc2cccs2)c(O)c1,/,-5.8%,/,/,/,/,/,/,/
N#CC(C#N)=Cc1cccn1-c1ccc(C(=O)O)cc1,-5.4%,3.16µM*,25.1µM*,-16.6%,12.6µM*,4.9%,7.5%,35.5µM*,-16.9%
CC(C)CC(=O)Nc1ncc([N+](=O)[O-])s1,-11.9%,/,-7.5%,1.5%,-19.4%,/,/,/,/
Cc1ccc(C(=O)Nc2ccccc2C(=O)NC(Cc2ccccc2)C(=O)O)cc1 (configuration not stated),-3.7%,5.4%,i,7.6%,11.5%,/,/,/,/
O=C(O)c1cccc(-n2cccc2/C=C2\NC(=O)N(Cc3ccc(F)cc3)C2=O)c1,-8.7%,?,-28.2%,?,10µM*,-6.5%,-3.8%,10µM*,?
Cc1cc(C(=O)O)ccc1-c1ccc(/C=C2\NC(=O)N(Cc3ccc(F)cc3)C2=O)o1,5.4%,3.98µM*,-27.8%,?,12.6µM*,?,3.5%,39.8µM*,-0.8%
CCCCC(O)C(=O)Nc1cc(C(F)(F)F)ccc1Cl (configuration not stated),/,-5.0%,/,/,/,/,/,/,/
Cc1cc[n+](-c2[nH]c(=O)sc2/C=N/N=C(\[O-])c2ccccc2)cc1C,-13.7%,39.8µM*,28.2µM*,-0.7%,17.8µM*,141.4%,7.6%,?,-6.8%
COC1[C@@H](O[C@@H]2O[C@H](C)[C@@H](O[C@H]3C[C@@](C)(O)[C@H](OC(=O)CC(C)C)[C@H](C)O3)[C@H](N(C)C)[C@H]2O)[C@@H](CC=O)C[C@@H](C)[C@@H](O)/C=C/C=C/C[C@@H](C)OC(=O)C[C@H]1OC(C)=O (some centres not stated),/,/,/,/,-2.0%[21 µM],/,/,/,/
COc1ccc(CNC(=O)C2CCN(c3nnc(-n4cccc4CNc4ccc(C)cc4)s3)CC2)c(OC)c1,-7.5%,1.0%,/,-8.0%,/,/,/,/,/
CC(CCC(C)[n+]1cccc(Br)c1)[n+]1cccc(Br)c1 (configuration not stated),/,/,/,9.6%,/,/,/,/,/
O=C(COC(=O)c1cccnc1Cl)NCc1ccco1,-8.0%,39.8µM*,i,-0.1%,?,/,/,?,/
SMILES,BLM inh,TDP1 block,RECQ1 helicase,FEN1 inh,APE1 inh-1,APE1 dye cs,EndoIV counter,APE1 inh-2,APE1 FP
COc1ccc(C2=Nn3c(nnc3-c3ccccc3C(F)(F)F)SC2)cc1OC,/,/,/,/,-11.9%,/,/,/,/
CC(C)(C)n1ncc2c(=O)n(Cc3cccc(OC(F)(F)F)c3)cnc21,/,/,/,-0.8%,-4.0%,/,/,/,/
CCOC(=O)N1CCc2c(sc3c2c(=O)n(-c2ccc(CC)cc2)c(=O)n3Cc2cc(C)ccc2C)C1,-3.8%,3.8%,/,19.4%,/,/,/,/,/
Cc1nc2ccc(N)cc2c(=O)n1Cc1ccc(Cl)cc1,-1.2%,1.0%,-4.4%,1.6%,4.2%,/,/,/,/
O=C(Nc1nccs1)c1cn(-c2ccccc2)nc1-c1ccncc1,-15.0%,79.4µM*,-12.2%,-21.7%,7.0%,/,/,-17.1%,/
O=C(Nc1ccc2nc(-c3ccco3)c(-c3ccco3)nc2c1)N1CCCCCC1,5.62µM*,/,5.62µM*,50.1µM*,3.55µM*,?,?,3.98µM*,12.6µM*
CC(=O)OCC(=O)C1CCC2C3CC=C4CC(O)CCC4(C)C3CCC12C (configuration not stated),/,/,/,-9.0%,24.2%,/,/,/,/
COc1cccc(/C=C2/NC(=O)N(CC(=O)Nc3ccc(C)cc3)C2=O)c1OCc1cccc(C(=O)O)c1,?,3.1%[0.0935 µM],/,?,?,/,/,/,/
COc1ccc2c(/C=C/c3cc[n+](C)cc3)c[nH]c2c1,0.0%,/,/,-25.3%,-13.0%,/,/,/,/
Cc1ncc(CO)c(/C=N/NC(=O)c2cc(O)c(O)c(O)c2)c1O,5.62µM*,?,14.1µM*,/,3.98µM*,-9.8%,156.0%,?,5.0%
Brc1ccc([C@H]2CN3CCSC3=N2)cc1,/,9.9%[56.1 µM],-3.1%,14.6%,-4.9%,/,-6.1%[57.1 µM],-27.9%,/
CC(C)OCCCNC(=O)c1ccc2c(c1)S(=O)(=O)c1ccccc1C2=O,1.0%,2.0%,/,-1.3%,-2.1%,/,/,/,/
O=S(=O)(c1ccc2ccccc2c1)N1CCCCCC1,-5.4%,2.8%,-2.3%,-5.6%,8.2%,/,/,/,/
COc1ccc(-c2coc3cc(O)ccc3c2=O)cc1O,-5.4%,-1.3%,-31.0%,-16.8%,?,-7.1%,5.8%,-10.3%[24.4 µM],-6.1%
O=C(O)CCCN1C(=O)/C(=C\c2ccco2)SC1=S,59.0%,22.4µM*,?,31.6µM*,20µM*,-3.7%,68.8%,?,-0.8%
